Laboratory results taken from the supplement of paper PMC8975748.
Structures can show the parent of a compound that is named as a salt. ± gives the standard deviation of the averaged measurements.

Experiments:
[1] = system: Saccharomyces cerevisiae BY4741 SeMeCo community; test: mean cell size (pixel area) (pixels); higher = larger cells; details: 10 µM; 24 h; SM minimal medium
Summary of the method: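 Mean cell pixel area per well was measured in a four-plasmid fluorescent community of Saccharomyces cerevisiae BY4741, where every plasmid complements one auxotrophy and carries a fluorescent marker. Cells from an overnight preculture at OD600 = 1.0 were diluted to OD600 = 0.3 and dispensed at 70 µl into 384-well plates acoustically predosed with drug to a final 10 µM in SM medium. Incubation lasted 24 h, followed by paraformaldehyde fixation, automated confocal imaging and analysis in Harmony. Reported figures are averaged over 3 replicates. Same SeMeCo high-content imaging drug screen: Selleck FDA-approved drugs at 10 µM, 24 h in SM medium, 384-well plates, 3 replicates.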

[2] = system: Saccharomyces cerevisiae BY4741 SeMeCo community; test: z-score of prototroph abundance vs DMSO median; higher = larger share of this subpopulation than in DMSO controls; details: 10 µM; 24 h; SM minimal medium; subpopulation (auxotrophy): Prototroph
Summary of the method: (§1)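 Cells of a Saccharomyces cerevisiae BY4741 community, carrying four plasmids that each restored one auxotrophy and encoded a distinct fluorescent protein, were pre-grown overnight to OD600 1.0 and diluted to 0.3. A 70 µl volume was added to 384-well plates acoustically predosed with library drugs (10 µM final) and grown 24 h in minimal SM medium. After paraformaldehyde fixation, automated confocal microscopy was used, with single-auxotroph fluorescent strains for thresholds and autofluorescence correction. The abundance of each subpopulation was scored as a z-score against the vehicle-well median.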

[3] = system: Saccharomyces cerevisiae BY4741 SeMeCo community; test: z-score of subpopulation abundance vs DMSO median, subpopulation auxotrophic for M; higher = larger share of this subpopulation than in DMSO controls; details: 10 µM; 24 h; SM minimal medium; subpopulation (auxotrophy): M
Summary of the method: as §1

[4] = system: Saccharomyces cerevisiae BY4741 SeMeCo community; test: z-score of subpopulation abundance vs DMSO median, subpopulation auxotrophic for L; higher = larger share of this subpopulation than in DMSO controls; details: 10 µM; 24 h; SM minimal medium; subpopulation (auxotrophy): L
Summary of the method: as §1

[5] = system: Saccharomyces cerevisiae BY4741 SeMeCo community; test: z-score of subpopulation abundance vs DMSO median, subpopulation auxotrophic for U; higher = larger share of this subpopulation than in DMSO controls; details: 10 µM; 24 h; SM minimal medium; subpopulation (auxotrophy): U
Summary of the method: as §1

[6] = system: Saccharomyces cerevisiae BY4741 SeMeCo community; test: z-score of subpopulation abundance vs DMSO median, subpopulation auxotrophic for H; higher = larger share of this subpopulation than in DMSO controls; details: 10 µM; 24 h; SM minimal medium; subpopulation (auxotrophy): H
Summary of the method: as §1

[7] = system: Saccharomyces cerevisiae BY4741 SeMeCo community; test: z-score of subpopulation abundance vs DMSO median, subpopulation auxotrophic for LU; higher = larger share of this subpopulation than in DMSO controls; details: 10 µM; 24 h; SM minimal medium; subpopulation (auxotrophy): LU
Summary of the method: as §1

[8] = system: Saccharomyces cerevisiae BY4741 SeMeCo community; test: z-score of subpopulation abundance vs DMSO median, subpopulation auxotrophic for LM; higher = larger share of this subpopulation than in DMSO controls; details: 10 µM; 24 h; SM minimal medium; subpopulation (auxotrophy): LM
Summary of the method: as §1

[9] = system: Saccharomyces cerevisiae BY4741 SeMeCo community; test: z-score of subpopulation abundance vs DMSO median, subpopulation auxotrophic for HM; higher = larger share of this subpopulation than in DMSO controls; details: 10 µM; 24 h; SM minimal medium; subpopulation (auxotrophy): HM
Summary of the method: as §1

[10] = system: Saccharomyces cerevisiae BY4741 SeMeCo community; test: z-score of subpopulation abundance vs DMSO median, subpopulation auxotrophic for HU; higher = larger share of this subpopulation than in DMSO controls; details: 10 µM; 24 h; SM minimal medium; subpopulation (auxotrophy): HU
Summary of the method: as §1

[11] = system: Saccharomyces cerevisiae BY4741 SeMeCo community; test: z-score of subpopulation abundance vs DMSO median, subpopulation auxotrophic for UM; higher = larger share of this subpopulation than in DMSO controls; details: 10 µM; 24 h; SM minimal medium; subpopulation (auxotrophy): UM
Summary of the method: as §1

[12] = system: Saccharomyces cerevisiae BY4741 SeMeCo community; test: z-score of subpopulation abundance vs DMSO median, subpopulation auxotrophic for HLU; higher = larger share of this subpopulation than in DMSO controls; details: 10 µM; 24 h; SM minimal medium; subpopulation (auxotrophy): HLU
Summary of the method: as §1

[13] = system: Saccharomyces cerevisiae BY4741 SeMeCo community; test: z-score of subpopulation abundance vs DMSO median, subpopulation auxotrophic for HLM; higher = larger share of this subpopulation than in DMSO controls; details: 10 µM; 24 h; SM minimal medium; subpopulation (auxotrophy): HLM
Summary of the method: as §1

[14] = system: Saccharomyces cerevisiae BY4741 SeMeCo community; test: z-score of subpopulation abundance vs DMSO median, subpopulation auxotrophic for HUM; higher = larger share of this subpopulation than in DMSO controls; details: 10 µM; 24 h; SM minimal medium; subpopulation (auxotrophy): HUM
Summary of the method: as §1

[15] = system: Saccharomyces cerevisiae BY4741 SeMeCo community; test: z-score of subpopulation abundance vs DMSO median, subpopulation auxotrophic for LUM; higher = larger share of this subpopulation than in DMSO controls; details: 10 µM; 24 h; SM minimal medium; subpopulation (auxotrophy): LUM
Summary of the method: as §1

[16] = system: Saccharomyces cerevisiae BY4741 SeMeCo community; test: z-score of subpopulation abundance vs DMSO median, subpopulation auxotrophic for HLUM; higher = larger share of this subpopulation than in DMSO controls; details: 10 µM; 24 h; SM minimal medium; subpopulation (auxotrophy): HLUM
Summary of the method: as §1

[17] = system: Saccharomyces cerevisiae BY4741 SeMeCo community; test: z-score of subpopulation abundance vs DMSO median, subpopulation auxotrophic for HL; higher = larger share of this subpopulation than in DMSO controls; details: 10 µM; 24 h; SM minimal medium; subpopulation (auxotrophy): HL
Summary of the method: as §1

Compound | mean cell size [1] | z-score of prototroph abundance [2] | z-score of subpopulation abundance [3] | z-score of subpopulation abundance [4] | z-score of subpopulation abundance [5] | z-score of subpopulation abundance [6] | z-score of subpopulation abundance [7] | z-score of subpopulation abundance [8] | z-score of subpopulation abundance [9] | z-score of subpopulation abundance [10] | z-score of subpopulation abundance [11] | z-score of subpopulation abundance [12] | z-score of subpopulation abundance [13] | z-score of subpopulation abundance [14] | z-score of subpopulation abundance [15] | z-score of subpopulation abundance [16] | z-score of subpopulation abundance [17]
O=C(O[C@@H]1C[C@@H]2C[C@H]3C[C@H](C1)N2CC3=O)c1c[nH]c2ccccc12 [Dolasetron Mesylate] | 12.18 ± 0.11 | -0.86 | 0.81 | -0.52 | 0.89 | -0.55 | 1.19 | 0.31 | 1.09 | 0.7 | 1.07 | 0.01 | 0.35 | 0.41 | 0.21 | -0.07 | –
CCCN(CCc1cccs1)[C@H]1CCc2c(O)cccc2C1 [Rotigotine] | 12.6 ± 0.31 | 0.61 | 0.93 | 0.33 | -1.74 | -0.04 | -0.93 | 1.22 | 1.47 | -1.03 | -1.79 | -0.16 | -0.19 | -0.69 | -0.27 | -0.54 | 0.46
O=[N+]([O-])c1ccc(O)c2ncccc12 [Nitroxoline] | 13.6 ± 0.5 | -16.6 | 1.38 | -0.84 | -2.48 | 9.75 | 12.2 | 4.84 | 27.9 | 16.3 | 4.38 | 24.8 | 65.9 | 19.7 | 11 | 36.6 | 22.6
Oc1ccc(C2CNCCc3c2cc(O)c(O)c3Cl)cc1 (stereo unspecified) [Fenoldopam mesylate] | 12.9 ± 0.26 | 0.87 | 1.31 | -1.59 | -1.92 | 0.06 | -1.75 | 2.31 | 1.58 | -0.06 | – | -0.29 | 0.63 | -0.92 | -1.22 | 1.24 | 0.16
NC[C@H]1O[C@H](O[C@H]2[C@H](O)[C@@H](O[C@H]3O[C@H](CO)[C@@H](O)[C@H](N)[C@H]3O)[C@H](N)C[C@@H]2N)[C@H](N)C[C@@H]1O [Tobramycin] | 11.72 ± 0.043 | 0.02 | 0.73 | -0.45 | 0.79 | -1.81 | -0.02 | -0.17 | -0.2 | 0 | 0.54 | -0.41 | -1.18 | 0.03 | -0.69 | -1.08 | –
O=c1n(CCCN2CCN(c3cccc(Cl)c3)CC2)nc2ccccn12 [Trazodone HCl] | 12.6 ± 0.15 | -0.06 | 2.19 | -1.59 | -0.6 | -0.86 | -0.97 | -0.41 | 0.92 | 0.33 | 0.22 | -0.83 | 0.04 | 0.45 | -0.51 | -0.57 | -0.82
CC(=O)Oc1ccc(C(=C2CCCCC2)c2ccc(OC(C)=O)cc2)cc1 [Cyclofenil] | 12.3 ± 0.17 | 0.79 | -1.19 | -0.27 | 0.16 | -0.22 | -0.48 | -1.03 | -0.93 | -0.3 | -0.03 | -0.23 | 0.41 | -0.46 | -0.06 | -0.2 | –
C[C@@H]1O[C@@H]1P(=O)(O)O [Fosfomycin Disodium] | 12 ± 0.14 | 0.42 | -0.48 | 0.72 | -0.22 | 0.63 | 0.6 | -0.25 | -0.52 | 0.04 | – | 0.52 | -0.12 | -0.19 | 0.06 | -0.05 | 0.86
CO/N=C(\C(=O)N[C@@H]1C(=O)N2C(C(=O)O)=C(CSC(=O)c3ccco3)CS[C@H]12)c1csc(N)n1 [Ceftiofur HCl] | 12.54 ± 0.051 | – | -0.14 | -0.69 | 1.47 | -0.05 | 1 | -0.53 | 0.46 | 0.85 | 1.05 | 0.02 | 0.11 | 2.38 | -0.05 | 0.19 | -0.8
N=C(N)NC(=O)c1nc(Cl)c(N)nc1N [Amiloride HCl] | 12.59 ± 0.11 | -0.41 | 1.46 | 1.94 | -1.58 | 0.83 | -0.38 | 3.94 | 1.25 | -2.41 | -1.89 | -0.5 | 3.24 | -1.69 | – | 0.53 | 1.51
OCCN1CCN(CCCN2c3ccccc3Sc3ccc(C(F)(F)F)cc32)CC1 [Fluphenazine dihydrochloride] | 12.4 ± 0.097 | -0.57 | -0.08 | 1.3 | -0.38 | 1.1 | 0.63 | 0.55 | 0.59 | 0.37 | -1.12 | 1.24 | 1.11 | -0.44 | – | 0.51 | 1.51
CC1(C)S[C@@H]2[C@H](NC(=O)Cc3ccccc3)C(=O)N2[C@H]1C(=O)O [Penicillin G Sodium] | 12.6 ± 0.34 | 0.77 | -0.8 | -0.1 | 0.06 | -0.3 | 0.16 | -0.29 | -1.14 | -0.78 | -0.23 | -0.18 | -0.09 | -0.66 | – | 1.41 | -0.32
COc1cccc2c1C(=O)c1c(O)c3c(c(O)c1C2=O)CC(O)(C(=O)CO)CC3OC1CC(N)C(O)C(C)O1 (stereo unspecified) [Doxorubicin (Adriamycin) HCl] | 13.68 ± 0.1 | – | -6.37 | 0.99 | 4.2 | 4.08 | 8.06 | -0.36 | -2.19 | 8.36 | 0.38 | 12.3 | 2.16 | 2.39 | – | 12.9 | 2.67
CCCCOC(=O)c1ccc(O)cc1 [Butylparaben] | 12.3 ± 0.29 | 1.77 | -0.57 | -0.62 | – | -1.64 | -1.79 | -0.49 | -1.19 | -1.93 | -1.24 | -1.3 | -0.41 | -1.38 | -0.62 | 0.07 | -0.99
